Data from PubChem BioAssay AID1159580 (chemical genetic matrix, 2015).
“And” between values parts separate entries of the source, which are not always exact repeats. Identical values can stand only once. In all, about 5,500 compounds went through this assay and about 2,000 (36%) were called active. About 18% were inconclusive and are not listed. The list shows a part of the results. Unmarked numbers belong to inactive results. Cut-off read from the data, not from the text of the source: active = normalized growth mostly below about 0.91 (no sharp cut-off); inconclusive = no clear call, values can overlap the other calls; inactive = mostly above about 0.92.

Assay: chemical genetic growth profiling, strain panel (AID 1159580);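 note: tested at 20 µM; growth read once vehicle control cultures reached saturation at 30 °C; 1 = growth at the plate median or of vehicle wells; lower values mean less growth of the strain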
Conditions: S. cerevisiae deletion strains, growth OD

**Q.** Which normalized growth (locus YAL013W, strain DEP1, active compounds read low) does the source give for COc1ccc2cc([C@H](C)C(=O)O)ccc2c1 here?
**A.** 1

**Q.** And the normalized growth (locus YAL021C, strain ccr4, active compounds read low)?
**A.** 0.943

**Q.** What about the normalized growth (locus YAL026C, strain drs2, active compounds read low) of the same compound?
**A.** 0.961

**Q.** What about the normalized growth (locus YAL030W, strain snc1, active compounds read low) of the same compound?
**A.** 0.981

**Q.** And the normalized growth (locus YAL040C, strain CLN3, active compounds read low)?
**A.** 1.07

**Q.** What about the normalized growth (locus YBL061C, strain skt5, active compounds read low) of the same compound?
**A.** 0.984

**Q.** And the normalized growth (locus YBR009C, strain hhf1, active compounds read low)?
**A.** 0.98

**Q.** And the normalized growth (locus YBR021W, strain FUR4, active compounds read low)?
**A.** 0.958

**Q.** What about the normalized growth (locus YBR023C, strain chs3, active compounds read low) of the same compound?
**A.** 0.987

**Q.** What about the normalized growth (locus YBR171W, strain sec66, active compounds read low) of the same compound?
**A.** 0.963

**Q.** What about the normalized growth (locus YBR229C, strain ROT2, active compounds read low) of the same compound?
**A.** 1

**Q.** And the normalized growth (locus YBR231C, strain swc5, active compounds read low)?
**A.** 0.996

**Q.** And the normalized growth (locus YBR279W, strain paf1, active compounds read low)?
**A.** 0.967

**Q.** What about the normalized growth (locus YCL011C, strain gbp2, active compounds read low) of the same compound?
**A.** 0.98

**Q.** And the normalized growth (locus YCL016C, strain dcc1, active compounds read low)?
**A.** 0.993

**Q.** What about the normalized growth (locus YCL029C, strain bik1, active compounds read low) of the same compound?
**A.** 0.999

**Q.** And the normalized growth (locus YCL061C, strain MRC1 (second series), active compounds read low)?
**A.** 0.994

**Q.** What about the normalized growth (locus YCL061C, strain MRC1, active compounds read low) of the same compound?
**A.** 0.974

**Q.** What about the normalized growth (locus YCL069W, strain vba3, active compounds read low) of the same compound?
**A.** 0.968

**Q.** And the normalized growth (locus YCR088W, strain abp1, active compounds read low)?
**A.** 0.972

**Q.** And the normalized growth (locus YDL005C, strain med2, active compounds read low)?
**A.** 0.96

**Q.** And the normalized growth (locus YDL035C, strain GPR1, active compounds read low)?
**A.** 0.984

**Q.** What about the normalized growth (locus YDL040C, strain nat1, active compounds read low) of the same compound?
**A.** 0.973

**Q.** What about the normalized growth (locus YDL074C, strain BRE1, active compounds read low) of the same compound?
**A.** 0.989

**Q.** What about the normalized growth (locus YDL101C, strain DUN1, active compounds read low) of the same compound?
**A.** 1.02

**Q.** What about the normalized growth (locus YDL134C, strain PPH21, active compounds read low) of the same compound?
**A.** 1

**Q.** And the normalized growth (locus YDL185W, strain tfp1, active compounds read low)?
**A.** 0.957

**Q.** What about the normalized growth (locus YDL192W, strain arf1, active compounds read low) of the same compound?
**A.** 0.985

**Q.** What about the normalized growth (locus YDR001C, strain nth1, active compounds read low) of the same compound?
**A.** 0.98

**Q.** What about the normalized growth (locus YDR069C, strain doa4, active compounds read low) of the same compound?
**A.** 0.963

**Q.** What about the normalized growth (locus YDR101C, strain arx1, active compounds read low) of the same compound?
**A.** 1.01

**Q.** What about the normalized growth (locus YDR137W, strain rgp1, active compounds read low) of the same compound?
**A.** 0.932

**Q.** What about the normalized growth (locus YDR150W, strain NUM1, active compounds read low) of the same compound?
**A.** 1.01

**Q.** And the normalized growth (locus YDR159W, strain sac3, active compounds read low)?
**A.** 0.926

**Q.** And the normalized growth (locus YDR162C, strain NBP2, active compounds read low)?
**A.** 0.99

**Q.** And the normalized growth (locus YDR195W, strain ref2)?
**A.** 0.932

**Q.** And the normalized growth (locus YDR297W, strain sur2, active compounds read low)?
**A.** 0.978

**Q.** What about the normalized growth (locus YDR318W, strain mcm21, active compounds read low) of the same compound?
**A.** 0.996

**Q.** What about the normalized growth (locus YDR334W, strain swr1, active compounds read low) of the same compound?
**A.** 0.961

**Q.** What about the normalized growth (locus YDR335W, strain msn5, active compounds read low) of the same compound?
**A.** 0.988

**Q.** What about the normalized growth (locus YDR363W, strain ESC2, active compounds read low) of the same compound?
**A.** 0.979

**Q.** And the normalized growth (locus YDR388W, active compounds read low)?
**A.** 0.998

**Q.** And the normalized growth (locus YDR392W, strain spt3, active compounds read low)?
**A.** 0.842

**Q.** What about the normalized growth (locus YDR502C, strain sam2, active compounds read low) of the same compound?
**A.** 0.964

**Q.** What about the normalized growth (locus YEL003W, strain gim4, active compounds read low) of the same compound?
**A.** 0.951

**Q.** What about the normalized growth (locus YEL037C, strain rad23, active compounds read low) of the same compound?
**A.** 0.958

**Q.** And the normalized growth (locus YEL061C, strain CIN8 (second series), active compounds read low)?
**A.** 0.964

**Q.** And the normalized growth (locus YEL061C, strain CIN8, active compounds read low)?
**A.** 1

**Q.** What about the normalized growth (locus YER002W, strain NOP16, active compounds read low) of the same compound?
**A.** 0.969

**Q.** And the normalized growth (locus YER015W, strain faa2, active compounds read low)?
**A.** 0.978

**Q.** What about the normalized growth (locus YER016W, strain bim1, active compounds read low) of the same compound?
**A.** 0.976

**Q.** And the normalized growth (locus YER110C, active compounds read low)?
**A.** 0.992

**Q.** And the normalized growth (locus YER111C, strain swi4, active compounds read low)?
**A.** 0.966

**Q.** And the normalized growth (locus YER155C, strain BEM2 (second series), active compounds read low)?
**A.** 0.964

**Q.** What about the normalized growth (locus YER155C, strain BEM2, active compounds read low) of the same compound?
**A.** 0.975

**Q.** What about the normalized growth (locus YER167W, strain BCK2, active compounds read low) of the same compound?
**A.** 0.986

**Q.** What about the normalized growth (locus YFR010W, strain ubp6, active compounds read low) of the same compound?
**A.** 0.959

**Q.** And the normalized growth (locus YGL078C, strain dbp3, active compounds read low)?
**A.** 0.957

**Q.** And the normalized growth (locus YGL086W, strain mad1, active compounds read low)?
**A.** 0.98

**Q.** And the normalized growth (locus YGL167C, strain pmr1, active compounds read low)?
**A.** 0.977

**Q.** What about the normalized growth (locus YGL173C, strain kem1, active compounds read low) of the same compound?
**A.** 0.97

**Q.** What about the normalized growth (locus YGL227W, strain vid30, active compounds read low) of the same compound?
**A.** 0.98

**Q.** What about the normalized growth (locus YGL240W, strain doc1, active compounds read low) of the same compound?
**A.** 0.962

**Q.** And the normalized growth (locus YGL248W, strain PDE1, active compounds read low)?
**A.** 1

**Q.** And the normalized growth (locus YGL253W, strain hxk2, active compounds read low)?
**A.** 0.985

**Q.** And the normalized growth (locus YGR078C, strain PAC10, active compounds read low)?
**A.** 1

**Q.** What about the normalized growth (locus YGR135W, strain pre9, active compounds read low) of the same compound?
**A.** 0.984

**Q.** What about the normalized growth (locus YGR229C, strain SMI1, active compounds read low) of the same compound?
**A.** 0.999

**Q.** What about the normalized growth (locus YGR252W, strain gcn5, active compounds read low) of the same compound?
**A.** 0.933

**Q.** And the normalized growth (locus YHR013C, strain ard1, active compounds read low)?
**A.** 0.928

**Q.** And the normalized growth (locus YHR027C, strain rpn1, active compounds read low)?
**A.** 0.971

**Q.** What about the normalized growth (locus YHR030C, strain SLT2, active compounds read low) of the same compound?
**A.** 1.01 and 0.896

**Q.** What about the normalized growth (locus YHR079C, strain IRE1 (second series), active compounds read low) of the same compound?
**A.** 1

**Q.** What about the normalized growth (locus YHR079C, strain IRE1, active compounds read low) of the same compound?
**A.** 0.881

**Q.** And the normalized growth (locus YHR094C, strain hxt1, active compounds read low)?
**A.** 0.986

**Q.** What about the normalized growth (locus YHR129C, strain ARP1, active compounds read low) of the same compound?
**A.** 1.01

**Q.** And the normalized growth (locus YHR142W, strain chs7, active compounds read low)?
**A.** 0.965

**Q.** What about the normalized growth (locus YHR200W, strain rpn10, active compounds read low) of the same compound?
**A.** 0.982

**Q.** And the normalized growth (locus YIL066C, strain RNR3, active compounds read low)?
**A.** 1.01

**Q.** What about the normalized growth (locus YIL073C, strain SPO22, active compounds read low) of the same compound?
**A.** 1.03

**Q.** And the normalized growth (locus YIL125W, strain kgd1, active compounds read low)?
**A.** 0.93 (active)

**Q.** And the normalized growth (locus YIR030C, strain dcg1, active compounds read low)?
**A.** 0.995

**Q.** What about the normalized growth (locus YJL092W, strain hpr5, active compounds read low) of the same compound?
**A.** 0.959

**Q.** And the normalized growth (locus YJL095W, strain BCK1 (second series), active compounds read low)?
**A.** 0.987

**Q.** And the normalized growth (locus YJL095W, strain BCK1, active compounds read low)?
**A.** 1.04 and 0.918

**Q.** What about the normalized growth (locus YJL115W, strain asf1, active compounds read low) of the same compound?
**A.** 0.96

**Q.** And the normalized growth (locus YJL129C, strain trk1, active compounds read low)?
**A.** 0.9

**Q.** What about the normalized growth (locus YJL134W, strain LCB3, active compounds read low) of the same compound?
**A.** 1

**Q.** What about the normalized growth (locus YJL154C, strain vps35, active compounds read low) of the same compound?
**A.** 0.976

**Q.** What about the normalized growth (locus YJL164C, strain tpk1, active compounds read low) of the same compound?
**A.** 0.967

**Q.** What about the normalized growth (locus YJL166W, strain qcr8, active compounds read low) of the same compound?
**A.** 0.97

**Q.** What about the normalized growth (locus YJL168C, strain set2, active compounds read low) of the same compound?
**A.** 0.991

**Q.** And the normalized growth (locus YJL187C, strain SWE1 (second series), active compounds read low)?
**A.** 1.02

**Q.** And the normalized growth (locus YJL187C, strain SWE1, active compounds read low)?
**A.** 0.972

**Q.** And the normalized growth (locus YJR043C, strain POL32, active compounds read low)?
**A.** 0.981

**Q.** And the normalized growth (locus YJR066W, strain TOR1, active compounds read low)?
**A.** 0.845
